A selection: hits, their analogues and other compounds. The true share with any hit is near 15%.
RORg inh – ROR gamma (mouse) transcription inhibition; hit rate 5.4% among 310,000; Drosophila S2 Gal4-RORgamma UAS-luciferase reporter, 20 h; AID 2551; P51450; Potency, µM (highest dose often 53.6 µM), inactives show at the top dose activity change, negative = inhibition, hits mostly inhibitors; further: nearly all actives have a fitted effect of over 60% in size
Target sequence (P51450 whole entry, looked up, the tested form may be a part): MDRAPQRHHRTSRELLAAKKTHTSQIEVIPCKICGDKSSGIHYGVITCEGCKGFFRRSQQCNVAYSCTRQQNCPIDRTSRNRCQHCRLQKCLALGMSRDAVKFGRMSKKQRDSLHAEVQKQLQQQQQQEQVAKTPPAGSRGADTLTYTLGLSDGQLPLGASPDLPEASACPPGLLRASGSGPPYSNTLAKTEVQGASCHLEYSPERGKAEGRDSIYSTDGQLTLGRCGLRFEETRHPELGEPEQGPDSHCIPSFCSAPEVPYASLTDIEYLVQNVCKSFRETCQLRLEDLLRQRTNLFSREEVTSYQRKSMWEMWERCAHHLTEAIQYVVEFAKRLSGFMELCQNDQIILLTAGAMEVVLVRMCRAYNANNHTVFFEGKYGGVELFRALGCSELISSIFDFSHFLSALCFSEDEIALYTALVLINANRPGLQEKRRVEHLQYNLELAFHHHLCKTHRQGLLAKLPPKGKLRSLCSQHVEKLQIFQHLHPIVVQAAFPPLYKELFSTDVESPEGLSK
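Compounds are pin-transferred onto Drosophila Schneider cells expressing a copper-inducible Gal4–ROR gamma transactivation domain fusion. After 1 hr, copper sulfate is added to 700 uM final; luciferase is read 20 hr later.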
TDP1 cell CPT – DT40-hTDP1 cell growth loss with CPT; chicken DT40 Tdp1-/-;hTDP1 cells + 20 nM CPT, ATP luminescence, 48 h; Potency, µM (titrated, usually from 46.2 µM), inactives show at the top dose activity change, negative = growth inhibition, most hits filed as inhibitors; hit rate 12% among 420,000; further: nearly all actives have a fitted effect of over 55% in size
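Cell growth measured by CellTiter-Glo luminescence after a minimum 48 h, 37 C compound exposure with 20 nM CPT in Tdp1-knockout DT40 cells stably expressing hTDP1, seeded 400/well; qHTS titration format.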
ELG1 DNA repair – inhibitors of ELG1-dependent DNA repair in HEK293T cells. AID 504467. hit rate 2.3% among 330,000. Potency, µM (series often up to 46.1 µM), inactives show top-dose activity change, negative = inhibition, actives largely listed as inhibitors. HEK293T ELG1-luciferase reporter, luminescence, 16 h; DNA damage induced by 5-fluorouridine; further: nearly all actives have a fitted effect of over 55% in size
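HEK293T cells expressing luciferase-tagged ELG1 (2,000/well) received 5-Fluorouridine plus compound or DMSO for 16 hr at 37 °C. Luciferase was read by ONE-Glo luminescence after 30 min at room temperature.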
Gal4-VP16 FLuc – Gal4-VP16 reporter inhibition counter-screen. hit rate 3.5% among 310,000. Potency, µM (titrated, usually from 53.6 µM), for inactives: at the top dose activity, negative = inhibition, most hits filed as inhibitors. Drosophila S2 Gal4-VP16 UAS-luciferase, luminescence, 20 h;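 further: Gal4-VP16 expression switched on by copper sulfate through the metallothionein promoter; nearly all actives have a fitted effect of over 50% in size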
12-LOX inh – inhibitors of human 12S-lipoxygenase ALOX12. P18054. purified 12hLO, xylenol orange hydroperoxide absorbance. Potency, µM (titrated, usually from 108 µM), inactives show at the top dose activity change, negative = inhibition, hits mostly inhibitors. hit rate 1.1% among 580,000. AID 1671190
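Hydroperoxide product was detected by ferrous iron/xylenol orange as the 573 to 405 nm absorbance ratio. Arachidonic acid at 40 uM (final) was turned over for 30 min at room temperature by 150 nM human 12hLO, pH 7.0 Hepes buffer, after 15 min compound preincubation.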
TDP1 cell noCPT – qHTS for Inhibitors of human tyrosyl-DNA phosphodiesterase 1 (TDP1): qHTS in cells in absence of CPT; hit rate 15% among 420,000; Potency, µM (top dose mostly 46.2 µM), inactives show at the highest dose activity change, negative = growth inhibition, hits mostly inhibitors; DT40 Tdp1-/- hTDP1 cells, no CPT, ATP luminescence, 48 h; further: nearly all actives have a fitted effect of over 55% in size
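A cellular qHTS used chicken DT40 cells lacking endogenous Tdp1 but carrying stably transfected human TDP1. Compounds were applied without camptothecin, and cell growth kinetics were judged by ATP-dependent luminescence after ≥48 hr.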
Numbers without * were called inactive; ? = inconclusive; nt = not tested or not shown; [ ] = remark or other dose. The call rests on the fitted dose curve; in most records, active means well fitted curve in the direction sought with a large enough effect; inconclusive means small, poorly fitted or top-dose-only effect, or another doubt; inactive means no such curve, though single readings can be large; an effect the other way counts as inactive or inconclusive. On the % scale 0 is the no-effect control and ±100 the full control effect; potency means the concentration at half of the fitted maximal effect.

SMILES	RORg inh	TDP1 cell CPT	ELG1 DNA repair	Gal4-VP16 FLuc	12-LOX inh	TDP1 cell noCPT
Cc1ccccc1NC(=O)c1cn(-c2ccccc2)nc1-c1ccccc1	?	?	?	2%	-17%	?
OC[C@@H]1[C@@H](c2ccccc2)C(c2cccc(Cl)c2)=NN1c1ccccc1	36%	21µM*	?	-27%	?	21µM*
CCCCCOc1ccc(C(=O)NCC(=O)NCC(=O)OCC)cc1	-26%[10 µM]	18µM*	?	-1%	23%	21µM*
CCOC(=O)C1CCCN(c2nc(C)nc3c2oc2ccccc23)C1 (configuration not stated)	?	15µM*	?	?	?	21µM*
Cn1cc(CN2CCCC(C(=O)Nc3cccc(-n4cccn4)c3)C2)cn1 (configuration not stated)	-4%	1%	0%	-3%	6%	26%
CCC(C)NC(=S)N1CCN(C(c2ccccc2)c2ccccc2)CC1 (configuration not stated)	11µM*	?	-10%	?	3%	?
CCCCCCCCN1C(=O)[C@H](CC(=O)NCc2cccs2)C[C@@]2(C(=O)OC)CCCCC=C12	nt	16µM*	nt	nt	2%	15µM*
COc1ccc(C2(C(=O)NC3CCc4nnc(C)n4CC3)CC2)cc1 (configuration not stated)	nt	nt	nt	nt	57%	nt
CC1CCN(c2oc(-c3ccco3)nc2S(=O)(=O)c2ccccc2)CC1	35%	-8%	-1%	-20%	?	?
O=C(CC1(O)C(=O)N(Cc2cccc3ccccc23)c2ccccc21)c1cccnc1 (configuration not stated)	17%	0.92µM*	-27%	?	?	0.82µM*
Cc1ccc2nc(-c3ccc(-c4cccc(Cl)c4)cc3)c(NCc3ccccc3)n2c1	nt	?	4%	nt	-27%	?
Cc1ccc(CNCC(O)(c2ccccc2)c2ccccc2)cc1	?	?	-22%	-12%	0%	21µM*
O=C(c1cccc(F)c1)N1CCC2(CCCN(Cc3cc(C(F)(F)F)cc(C(F)(F)F)c3)C2)CC1	-51%	-11%	nt	15%	-11%[57.4 µM]	?
CCCn1c(=O)[nH]c(=O)c2c1nc(-c1cccc(C)c1)n2CCN1CCOCC1	nt	nt	nt	nt	-4%	nt
CC(=O)[C@@H]1[C@@H]2C(=O)N(C3CCCCC3)C(=O)[C@@H]2C2c3ccccc3C=CN21 (some centres not stated)	-19%	nt	0%	3%	nt	nt
Cc1nn(C)c(C(=O)NNC(=S)Nc2ccc(Cl)cc2)c1[N+](=O)[O-]	4µM*	15%	-1%	?	-9%	2%
COC(=O)c1c(C)[nH]c(C)c1C(=O)c1ccccc1Cc1ccccc1	8%	40µM*	nt	2%	-4%	7.3µM*
CCOc1ccc(C(=O)Nc2cc(-c3nc4ccccc4[nH]3)ccc2C)cc1[N+](=O)[O-]	30%	?	23µM*	-5%	?	?
O=C(NCc1ccccc1)c1ccc(N2CCC3(CC2)CC(c2ccc(Cl)cc2)=NO3)c([N+](=O)[O-])c1	3%	6.5µM*	?	10%	12%	?
COc1ccc(C(=O)N2CCCC(n3cc(-c4nc(-c5ccccc5)no4)nn3)C2)cc1OC (configuration not stated)	nt	nt	nt	nt	14%	nt
CCC/C(C#Cc1ccc(N(C)C)cc1)=C1/c2ccccc2C(=O)N1c1ccccc1	nt	15µM*	?	nt	-23%	16µM*
Clc1ccc2c(NCCNC3CCCCC3)ccnc2c1	nt	16µM*	nt	nt	?	15µM*
O=C(O)CCSc1ccccc1Cl	nt	nt	nt	nt	-10%	nt
O=C(O)CCCCCN1C(=O)/C(=C\c2cn(-c3ccccc3)nc2-c2cccs2)SC1=S	?	?	0%	1%	?	-18%

Screening results: PubChem BioAssay, National Center for Advancing Translational Sciences (NCATS)
